Results taken from PubChem BioAssay (NCI).
About 83,000 compounds went through this panel and 20% of them were active in at least one assay; those are over-represented in the sample as a whole.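 Note: values are percent growth. 100 is the growth of untreated cells, values between 100 and 0 indicate rising inhibition; between -100 and 0 indicates cell death.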 Calls of active or inactive are those of the source. How the source made its calls: active means growth percent below 10; inactive means the rest.

Columns and labels:
Experiment in all cases: NCI-60 one-dose screen, 48 h (100 = growth as untreated, 0 = no growth, -100 = all killed)
Settings in all cases: 10 µM unless noted
NCI-H23 lung = test system: NCI-H23 lung
NCI-H226 lung = test system: NCI-H226 lung
NCI-H322M lung = test system: NCI-H322M lung
HOP-62 NSCLC = test system: HOP-62 NSCLC
NCI-H460 lung = test system: NCI-H460 lung
HOP-92 NSCLC = test system: HOP-92 NSCLC
NCI-H522 lung = test system: NCI-H522 lung
A549/ATCC NSCLC = test system: A549/ATCC NSCLC
786-0 renal = test system: 786-0 renal
COLO 205 colon = test system: COLO 205 colon
DU-145 prostate = test system: DU-145 prostate
K-562 leukemia = test system: K-562 leukemia
MALME-3M melanoma = test system: MALME-3M melanoma
MDA-MB-231 breast = test system: MDA-MB-231 breast
RXF 393 renal = test system: RXF 393 renal
SF-268 CNS = test system: SF-268 CNS
SF-295 CNS = test system: SF-295 CNS
SF-539 CNS = test system: SF-539 CNS
UACC-257 melanoma = test system: UACC-257 melanoma
M14 melanoma = test system: M14 melanoma

Measured: growth

O=[N+]([O-])c1cccc(-c2nc3sccn3c2-c2ccnc(NCCNS(=O)(=O)c3ccc(C(F)(F)F)cc3)n2)c1
inactive: NCI-H23 lung 43.3% | NCI-H226 lung 40.3% | NCI-H322M lung 61.8% | HOP-62 NSCLC 73% | NCI-H460 lung 33.4% | HOP-92 NSCLC 44.7% | NCI-H522 lung 34.3% | A549/ATCC NSCLC 31.9% | 786-0 renal 60.3% | COLO 205 colon 37.2% | DU-145 prostate 48.5% | K-562 leukemia 21.8% | MALME-3M melanoma 41.1% | MDA-MB-231 breast 60.2% | RXF 393 renal 56% | SF-268 CNS 39.8% | SF-295 CNS 37.4% | SF-539 CNS 74.5% | UACC-257 melanoma 49.1% | M14 melanoma 37.8%

COc1ccc(-c2cn3c(ccc4ccccc43)n2)cc1
inactive: NCI-H23 lung 97.5% | NCI-H226 lung 88% | NCI-H322M lung 87.3% | HOP-62 NSCLC 80.6% | NCI-H460 lung 97.7% | HOP-92 NSCLC 92.1% | NCI-H522 lung 87.5% | A549/ATCC NSCLC 107% | 786-0 renal 111% | COLO 205 colon 112% | DU-145 prostate 104% | K-562 leukemia 94.7% | MALME-3M melanoma 106% | MDA-MB-231 breast 83.3% | RXF 393 renal 121% | SF-268 CNS 101% | SF-295 CNS 89.9% | SF-539 CNS 90.5% | UACC-257 melanoma 118% | M14 melanoma 112%

O=C1O[C@H]([C@H](O)CO)C(O)=C1O
inactive: NCI-H23 lung 97.7% | NCI-H226 lung 103% | NCI-H322M lung 104% | HOP-62 NSCLC 107% | NCI-H460 lung 104% | HOP-92 NSCLC 109% | NCI-H522 lung 88.4% | A549/ATCC NSCLC 104% | 786-0 renal 103% | COLO 205 colon 107% | DU-145 prostate 100% | K-562 leukemia 107% | MALME-3M melanoma 119% | MDA-MB-231 breast 97.1% | RXF 393 renal 100% | SF-268 CNS 117% | SF-295 CNS 110% | SF-539 CNS 108% | UACC-257 melanoma 103% | M14 melanoma 106%

Cc1ccc2c(c1)n([O-])c1cc(Cl)ccc1[n+]2=O
inactive: NCI-H23 lung 97% | NCI-H226 lung 104% | NCI-H322M lung 115% | HOP-62 NSCLC 103% | NCI-H460 lung 114% | HOP-92 NSCLC 81.9% | NCI-H522 lung 89.2% | A549/ATCC NSCLC 98.9% | 786-0 renal 91.3% | COLO 205 colon 108% | DU-145 prostate 101% | K-562 leukemia 78.8% | MALME-3M melanoma 97.8% | MDA-MB-231 breast 80.9% | RXF 393 renal 107% | SF-268 CNS 108% | SF-295 CNS 109% | SF-539 CNS 107% | UACC-257 melanoma 97.1% | M14 melanoma 99%

NS(=O)(=O)c1ccc(-n2ncc3c(=O)[nH]c(CN4CCN(c5cc6c(cc5F)c(=O)c(C(=O)O)cn6C5CC5)CC4)nc32)cc1
inactive: NCI-H23 lung 87.9% | NCI-H226 lung 100% | NCI-H322M lung 102% | HOP-62 NSCLC 113% | NCI-H460 lung 101% | HOP-92 NSCLC 88.4% | NCI-H522 lung 91.8% | A549/ATCC NSCLC 104% | 786-0 renal 96.1% | COLO 205 colon 114% | DU-145 prostate 110% | K-562 leukemia 95.8% | MALME-3M melanoma 105% | MDA-MB-231 breast 85.8% | RXF 393 renal 98.2% | SF-268 CNS 91.6% | SF-295 CNS 91.8% | SF-539 CNS 97% | UACC-257 melanoma 105% | M14 melanoma 92.9%

CCCCCCCCCCNC(=O)CCl
inactive: NCI-H23 lung 47.5% | NCI-H226 lung 85.7% | NCI-H322M lung 92.8% | HOP-62 NSCLC 81.3% | NCI-H460 lung 92.9% | HOP-92 NSCLC 36.2% | NCI-H522 lung 50.4% | A549/ATCC NSCLC 93.6% | 786-0 renal 82.3% | COLO 205 colon 116% | DU-145 prostate 91.1% | K-562 leukemia 85.3% | MALME-3M melanoma 87.9% | MDA-MB-231 breast 90.4% | RXF 393 renal 75.3% | SF-268 CNS 82.2% | SF-295 CNS 102% | SF-539 CNS 84.1% | UACC-257 melanoma 84.3% | M14 melanoma 83.9%

COc1ccc(S(=O)(=O)NCCCNc2nccc(-c3c(-c4cccc(N)c4)nc4sccn34)n2)cc1
inactive: NCI-H23 lung 97.4% | NCI-H226 lung 89.4% | NCI-H322M lung 101% | HOP-62 NSCLC 117% | NCI-H460 lung 97.1% | HOP-92 NSCLC 92.8% | NCI-H522 lung 101% | A549/ATCC NSCLC 99.7% | 786-0 renal 92.1% | COLO 205 colon 75.8% | DU-145 prostate 92.1% | K-562 leukemia 69.7% | MALME-3M melanoma 103% | RXF 393 renal 96.1% | SF-268 CNS 87.6% | SF-295 CNS 102% | SF-539 CNS 101% | UACC-257 melanoma 113% | M14 melanoma 80.8%
active: MDA-MB-231 breast -61.7%

COc1ccc(S(=O)(=O)NCCNc2nccc(-c3c(-c4cccc(N)c4)nc4sccn34)n2)cc1
inactive: NCI-H23 lung 103% | NCI-H226 lung 96.1% | NCI-H322M lung 111% | HOP-62 NSCLC 110% | NCI-H460 lung 99.6% | HOP-92 NSCLC 96.2% | NCI-H522 lung 91.2% | A549/ATCC NSCLC 99.6% | 786-0 renal 99% | COLO 205 colon 106% | DU-145 prostate 105% | K-562 leukemia 88.9% | MALME-3M melanoma 101% | MDA-MB-231 breast 104% | RXF 393 renal 107% | SF-268 CNS 99.7% | SF-295 CNS 99.2% | SF-539 CNS 110% | UACC-257 melanoma 102% | M14 melanoma 102%

CCCCN(CCCC)Cc1c(C)[nH]c2cc(OC)ccc2c1=O
inactive: NCI-H23 lung 107% | NCI-H226 lung 103% | NCI-H322M lung 113% | HOP-62 NSCLC 88.9% | NCI-H460 lung 103% | HOP-92 NSCLC 65.3% | NCI-H522 lung 94.6% | A549/ATCC NSCLC 95.4% | 786-0 renal 105% | COLO 205 colon 101% | DU-145 prostate 106% | K-562 leukemia 98% | MALME-3M melanoma 98% | MDA-MB-231 breast 104% | RXF 393 renal 108% | SF-268 CNS 95.5% | SF-295 CNS 98.3% | SF-539 CNS 110% | UACC-257 melanoma 94.5% | M14 melanoma 102%

CCOC(=O)c1c2ncccc2n2c(=O)n(-c3ccc(Cl)cc3)nnc12
inactive: NCI-H23 lung 92.7% | NCI-H226 lung 104% | NCI-H322M lung 67.1% | HOP-62 NSCLC 71.7% | NCI-H460 lung 69.7% | HOP-92 NSCLC 101% | NCI-H522 lung 71.1% | A549/ATCC NSCLC 81.8% | 786-0 renal 97.1% | COLO 205 colon 109% | DU-145 prostate 112% | K-562 leukemia 77.7% | MALME-3M melanoma 95.7% | MDA-MB-231 breast 91.2% | RXF 393 renal 104% | SF-268 CNS 72.3% | SF-539 CNS 47.8% | UACC-257 melanoma 102% | M14 melanoma 81.1%
active: SF-295 CNS 9.85%

CCOC(=O)c1cnc2ccc(Br)cc2c1Nc1cccc(S(=O)(=O)NC)c1
inactive: NCI-H23 lung 84.7% | NCI-H226 lung 90.8% | NCI-H322M lung 98.3% | HOP-62 NSCLC 92.3% | NCI-H460 lung 102% | HOP-92 NSCLC 102% | NCI-H522 lung 83.6% | A549/ATCC NSCLC 104% | 786-0 renal 103% | COLO 205 colon 128% | DU-145 prostate 103% | K-562 leukemia 100% | MALME-3M melanoma 99.1% | MDA-MB-231 breast 95.4% | RXF 393 renal 99.5% | SF-268 CNS 94.9% | SF-295 CNS 94.2% | SF-539 CNS 98.2% | UACC-257 melanoma 114% | M14 melanoma 114%

COc1ccc(S(=O)(=O)NCCNc2nccc(-c3c(-c4cccc([N+](=O)[O-])c4)nc4sccn34)n2)cc1
inactive: NCI-H23 lung 93.1% | NCI-H226 lung 82.2% | NCI-H322M lung 97.5% | HOP-62 NSCLC 99.3% | NCI-H460 lung 87.3% | HOP-92 NSCLC 87.5% | NCI-H522 lung 86% | A549/ATCC NSCLC 80.2% | 786-0 renal 87.9% | COLO 205 colon 95.1% | DU-145 prostate 80% | K-562 leukemia 76.1% | MALME-3M melanoma 111% | MDA-MB-231 breast 82.9% | RXF 393 renal 78% | SF-268 CNS 66.4% | SF-295 CNS 90.6% | SF-539 CNS 99.3% | UACC-257 melanoma 106% | M14 melanoma 102%

O=C(CN1CCN(c2cc3c(cc2F)c(=O)c(C(=O)O)cn3C2CC2)CC1)Nc1cc(=O)[nH]c(=O)[nH]1
inactive: NCI-H23 lung 96.4% | NCI-H226 lung 101% | NCI-H322M lung 95.3% | HOP-62 NSCLC 102% | NCI-H460 lung 105% | HOP-92 NSCLC 88.7% | NCI-H522 lung 92.8% | A549/ATCC NSCLC 103% | 786-0 renal 95.9% | COLO 205 colon 110% | DU-145 prostate 112% | K-562 leukemia 103% | MALME-3M melanoma 95.3% | MDA-MB-231 breast 102% | RXF 393 renal 94.4% | SF-268 CNS 100% | SF-295 CNS 86.8% | SF-539 CNS 96.6% | UACC-257 melanoma 103% | M14 melanoma 89.2%

Nc1c(C(=O)Nc2cccc3c2OCCO3)sc2nc3c(cc12)CN(Cc1ccccc1)CC3
inactive: NCI-H23 lung 85.4% | NCI-H226 lung 82.5% | NCI-H322M lung 94.3% | HOP-62 NSCLC 72.5% | NCI-H460 lung 53.4% | HOP-92 NSCLC 83.4% | NCI-H522 lung 29.3% | A549/ATCC NSCLC 79.3% | 786-0 renal 87.1% | COLO 205 colon 90.9% | DU-145 prostate 86% | K-562 leukemia 20.1% | MALME-3M melanoma 68.1% | MDA-MB-231 breast 66.4% | RXF 393 renal 71.8% | SF-268 CNS 74.2% | SF-295 CNS 39.7% | SF-539 CNS 65.2% | UACC-257 melanoma 83% | M14 melanoma 54.6%

C=C1CC2(OC1=O)C(=O)N(CCCCCCCN1C(=O)C3(CC(=C)C(=O)O3)c3ccccc31)c1ccccc12 (stereo not given)
inactive: NCI-H23 lung 52.6% | NCI-H226 lung 63% | NCI-H322M lung 87% | HOP-62 NSCLC 117% | NCI-H460 lung 38% | A549/ATCC NSCLC 83.7% | 786-0 renal 46.7% | COLO 205 colon 12.8% | DU-145 prostate 58.2% | SF-268 CNS 60.3% | SF-295 CNS 82.6% | SF-539 CNS 16.9% | UACC-257 melanoma 65% | M14 melanoma 36.5%
active: HOP-92 NSCLC -1.35% | NCI-H522 lung -48.1% | K-562 leukemia 5% | MALME-3M melanoma -61.4% | MDA-MB-231 breast -9.65% | RXF 393 renal -32.8%
